Rab9 promoter act: qHTS Assay for Rab9 Promoter Activators; Huh7 Rab9 promoter-luciferase reporter, luminescence, 24 h; Potency, µM (doses to about 9.22 µM), for inactives: top-dose activation, negative = inhibition, actives largely listed as activators; 2.8% of 320,000 active; also: % of control where 0% means no effect; nearly all actives have a fitted effect of over 60% in size
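Luminescence read-out: Huh7 cells stably expressing Rab9-luciferase, treated 24 h with compound at 37 °C, then lysed with luciferase reagent for 10 min at ambient before reading.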
SMN2 splice up: qHTS Assay for Enhancers of SMN2 Splice Variant Expression. AID 1458, 2008. HEK293 SMN2-luciferase splicing reporter, luminescence, 30-36 h. Potency, µM (highest dose often 46.1 µM), for inactives: top-dose activity change, positive = activation, most hits filed as activators. 2.8% of 210,000 active; also: % of control where 0% means no effect; nearly all actives have a fitted effect of over 55% in size
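qHTS luciferase splicing reporter: luminescence rises when SMN2 exon 7 is included in transfected HEK293 cells. Compound exposure lasted 30-36 h at 37C, with 4.5 mM final sodium butyrate as control, followed by a ONE-Glo read.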
NPC1 promoter act: qHTS Assay for NPC1 Promoter Activators | 2.4% of 320,000 active | AID 485313, 2010 | Huh7 NPC1 promoter luciferase reporter, 24 h | Potency, µM (titrated, usually from 9.22 µM), for inactives: top-dose activation, hits mostly activators; also: % of control where 0% means no effect; nearly all actives have a fitted effect of over 60% in size
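Readout is luciferase luminescence, reflecting NPC1 promoter activation in stably transfected Huh7 cells after 24 h compound exposure at 37 °C in reduced-serum medium with 10% FBS.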
ELG1 DNA repair: qHTS screen for small molecules that inhibit ELG1-dependent DNA repair in human embryonic kidney (HEK293T) cells expressing luciferase-tagged ELG1 | HEK293T ELG1-luciferase reporter, luminescence, 16 h; DNA damage induced by 5-fluorouridine | Potency, µM (doses to about 46.1 µM), for the others: at the top dose activity change, negative = inhibition, actives largely listed as inhibitors | 2.3% of 330,000 active; also: % is scaled to controls: 0 for no effect and ±100 for the full control effect; nearly all actives have a fitted effect of over 55% in size
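Step one: seed 2,000 cells per well. Step two: pin-transfer compound or DMSO alongside 5-fluorouridine. Step three: incubate 16 hr, 37 °C, 5% CO2. Step four: add ONE-Glo, wait 30 min, read luminescence.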
FLuc counter: qHTS profiling assay for firefly luciferase inhibitor/activator using purifed enzyme and Km concentrations of substrates (counterscreen for miR-21 project); Luciferin 4-monooxygenase (Photinus pyralis), P08659; Potency, µM (series often up to 57.5 µM), inactives show top-dose activity change, negative = inhibition, hits mostly inhibitors; 6.9% of 360,000 active; purified FLuc, Km substrates, luminescence inhibition;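 also: plate controls were vehicle for no effect and reference inhibitor for full effect; nearly all actives have a fitted effect of over 55% in size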
Target sequence (P08659 whole entry, looked up): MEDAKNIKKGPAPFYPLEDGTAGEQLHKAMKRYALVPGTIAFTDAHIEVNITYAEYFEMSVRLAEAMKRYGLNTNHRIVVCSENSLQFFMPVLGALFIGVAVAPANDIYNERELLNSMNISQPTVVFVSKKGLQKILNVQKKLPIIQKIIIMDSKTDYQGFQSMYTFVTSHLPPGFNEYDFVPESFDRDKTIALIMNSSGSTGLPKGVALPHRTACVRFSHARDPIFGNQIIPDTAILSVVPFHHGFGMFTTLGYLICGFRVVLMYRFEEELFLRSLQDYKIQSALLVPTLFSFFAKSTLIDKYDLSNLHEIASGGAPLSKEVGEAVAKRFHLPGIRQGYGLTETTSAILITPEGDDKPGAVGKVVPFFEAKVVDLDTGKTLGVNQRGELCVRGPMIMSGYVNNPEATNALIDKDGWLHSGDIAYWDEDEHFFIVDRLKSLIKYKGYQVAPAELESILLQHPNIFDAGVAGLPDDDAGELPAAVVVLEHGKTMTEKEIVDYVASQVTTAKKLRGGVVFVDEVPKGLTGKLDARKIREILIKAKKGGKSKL
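Purified P. pyralis luciferase, 10 nM final, with Km-level 10 uM D-luciferin and 10 uM ATP in 50 mM Tris acetate pH 7.5, 10 mM Mg acetate, 0.01% Tween-20, 0.05% BSA; 6-point qHTS titration about 60 µM downward; luminescence read.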
ELG1 genotox: qHTS screen for small molecules that induce genotoxicity in human embryonic kidney (HEK293T) cells expressing luciferase-tagged ELG1. HEK293T ELG1-luciferase reporter, luminescence, 16 h. Potency, µM (doses to about 46 µM), inactives show top-dose activity change, positive = activation, usual class: activators. 1.3% of 330,000 active. AID 504466, 2011; also: % of control where 0% means no effect; nearly all actives have a fitted effect of over 60% in size
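ELG1-luciferase HEK293T cells, 2,000/well; compound pinned in; 16 hr, 37 °C, 5% CO2; ONE-Glo, 30 min RT; luminescence on CCD imager.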
Starred values were filed as active, the others as inactive; [ ] = remark or other dose. Compounds with a hit are over-represented: about 9.4% of the library has one in this group of screens. Calls follow the shape of the dose curve; as a rule, active = well fitted curve in the direction sought with a large enough effect; inconclusive = small, poorly fitted or top-dose-only effect, or another doubt; inactive = no such curve, though single readings can be large; an effect the other way counts as inactive or inconclusive. Potency is read from the fitted curve at half-maximal effect.

For CCCn1cnc2cc(NCc3ccccn3)ccc21 the results were Rab9 promoter act 3.2µM*, SMN2 splice up 13µM*, NPC1 promoter act 3.2µM*, ELG1 DNA repair inconclusive, FLuc counter 12µM* and ELG1 genotox inconclusive.
`Brc1ccc(-c2cnc(-c3cccs3)o2)cc1` gave Rab9 promoter act 4µM*, SMN2 splice up inconclusive, NPC1 promoter act inconclusive, ELG1 DNA repair inconclusive, FLuc counter 5.4µM* and ELG1 genotox inconclusive.
O=C(CCn1c(=O)c2ccccc2n(CC(=O)Nc2ccc(F)cc2)c1=O)NCCc1ccccc1 was read as SMN2 splice up -4% and FLuc counter -1%.
CC1CCc2sc(C(=O)NC3CCCCC3)cc2C1 (centres undefined) was read as Rab9 promoter act 3.5µM*, NPC1 promoter act 1.8µM*, ELG1 DNA repair inconclusive, FLuc counter inconclusive and ELG1 genotox inconclusive.
Screening O=S(=O)(NCCc1nnc2ccc(SCc3cccc(Cl)c3)nn12)c1ccccc1 returned FLuc counter 0%.
For Cc1cc(NC(=O)c2cc3cccc([N+](=O)[O-])c3[nH]2)ccc1F the results were Rab9 promoter act 2.2µM*, NPC1 promoter act 2.5µM*, ELG1 DNA repair inconclusive, FLuc counter 5.4µM* and ELG1 genotox inconclusive.
`CCNC(=O)CSc1nnc(CN2CCCCCC2=O)n1-c1ccccn1` gave Rab9 promoter act 0%, SMN2 splice up -4%, NPC1 promoter act -3%, ELG1 DNA repair 12%, FLuc counter -1% and ELG1 genotox 0%.
Screening Cc1ccc(CNC(=O)C2CCCN(c3nc4ccccc4n4cccc34)C2)cc1 (centres undefined) returned FLuc counter -4%.
For Nc1nnc(/C=C/c2ccccc2)s1 the results were Rab9 promoter act inconclusive, NPC1 promoter act inconclusive, ELG1 DNA repair inconclusive, FLuc counter 24µM* and ELG1 genotox inconclusive.
Cc1cccc(C(=O)NNC(=O)Nc2ccccc2)c1 was read as Rab9 promoter act 1%, SMN2 splice up 11%, NPC1 promoter act -23%, ELG1 DNA repair -13%, FLuc counter 7% and ELG1 genotox 1%.
CC(=O)N1c2ccc(S(=O)(=O)N3CCCCCC3)cc2CC1C(=O)NCc1ccccc1 (centres undefined) was read as FLuc counter -6%.
`N#C/C(C(=O)c1ccccc1)=C1/CCCCCN1` gave Rab9 promoter act 2.5µM*, SMN2 splice up inconclusive, NPC1 promoter act inconclusive, ELG1 DNA repair inconclusive, FLuc counter 21µM* and ELG1 genotox inconclusive.
For CCc1c(C(=O)c2ccc(Cl)cc2)oc2c(C)c3oc(=O)cc(C)c3cc12 the results were Rab9 promoter act 1%, SMN2 splice up -7%, NPC1 promoter act 0%, ELG1 DNA repair inconclusive, FLuc counter -14% and ELG1 genotox 0%.
For COc1ccccc1NC(=O)C(=O)c1cn(CC(=O)N2CCOCC2)c2ccccc12 the results were Rab9 promoter act inconclusive, NPC1 promoter act inconclusive, ELG1 DNA repair inconclusive, FLuc counter 4.8µM* and ELG1 genotox inconclusive.
Screening COc1ccc(C[N+](C)(C)N)cc1OC returned SMN2 splice up -8%[9.22 µM].
Screening NC(=O)c1nnn(-c2ccccc2)c1N returned Rab9 promoter act 0%, SMN2 splice up 6%, NPC1 promoter act -1%, ELG1 DNA repair 1%, FLuc counter -1% and ELG1 genotox -1%.
For CSc1cccc(NC(C)=O)c1 the results were Rab9 promoter act -1%, SMN2 splice up 5%, NPC1 promoter act 2%, ELG1 DNA repair -14%, FLuc counter -15% and ELG1 genotox 0%.
For O=C(Nc1cccc(Cl)c1)NC1CC2CCC1C2 (centres undefined) the results were Rab9 promoter act 16%, NPC1 promoter act 26%, ELG1 DNA repair inconclusive, FLuc counter 24µM* and ELG1 genotox 10%.
Screening CSc1ccccc1NC(=O)CN(C)C(=O)/C=C/c1ccccc1 returned Rab9 promoter act -4%, NPC1 promoter act -4%, ELG1 DNA repair -1%, FLuc counter 1% and ELG1 genotox -2%.
For N#Cc1ccc(CN2CCCC3(CCN(C(=O)c4cnccn4)CC3)C2)cc1 the results were SMN2 splice up -16%.
For Cc1ccccc1C(=O)Nc1ccc2c(C#N)c3nc4ccccc4nc3n2c1 the results were Rab9 promoter act -6%, SMN2 splice up -12%, NPC1 promoter act -4%, ELG1 DNA repair 18µM*, FLuc counter -3% and ELG1 genotox -5%.
Screening CCOC(=O)c1c(C)[nH]c(C(=O)OCc2ccccc2)c1C returned Rab9 promoter act 0.63µM*, NPC1 promoter act 1.3µM*, ELG1 DNA repair inconclusive, FLuc counter 2.1µM* and ELG1 genotox 1.8µM*.
O=C(CN1C(=O)COc2ccccc21)Nc1ccc2c(c1)OCCO2 was read as Rab9 promoter act 10%, SMN2 splice up 10%, NPC1 promoter act 12%, ELG1 DNA repair 21%, FLuc counter -19% and ELG1 genotox 5%.
For COc1cc2c(cc1NC(=O)C1CCCO1)oc1ccccc12 (centres undefined) the results were Rab9 promoter act 3.5µM*, SMN2 splice up 25µM*, NPC1 promoter act 4µM*, ELG1 DNA repair inconclusive, FLuc counter 6µM* and ELG1 genotox 4.6µM*.
For CCCN1Cc2cccc(C(=O)Nc3cccc(C(=O)OCC)c3)c2C1=O the results were SMN2 splice up -5% and FLuc counter inconclusive.
Screening FC(F)(F)c1cc(NC(=S)N2c3ccccc3-n3cccc3[C@H]2c2cccnc2)cc(C(F)(F)F)c1 returned SMN2 splice up -2%[9.22 µM].
`O=C(Nc1ccc(F)cc1)c1ccc2c(c1)NC(=O)c1ccccc1S2` gave SMN2 splice up -70% and FLuc counter -3%.
Screening O=C(O)c1cccc(N/N=C/c2cn(-c3ccccc3)nc2-c2cccs2)c1 returned Rab9 promoter act 2µM*, SMN2 splice up 14µM*, NPC1 promoter act 3.5µM*, ELG1 DNA repair inconclusive, FLuc counter 1.3µM* and ELG1 genotox inconclusive.
For CCOc1ccc(CCNC(=O)COC(=O)c2cc([N+](=O)[O-])ccc2N2CCOCC2)cc1OCC the results were Rab9 promoter act 4%, NPC1 promoter act 1%, ELG1 DNA repair 18µM*, FLuc counter 4% and ELG1 genotox -14%.

Assay outcomes (PubChem)
